Assay results as given in PubChem BioAssay (NCI).
Several values for one entry are separate records, joined by “and”; a condition that tells them apart may be missing. Equal values may be shown once. The panel holds about 79,000 compounds, 15% with a hit somewhere; the sample as a whole holds those more often. More than one record can exist for a structure, and the calls need not agree. Activity calls are given as the source filed them. Rule as the data show it: active = growth inhibition above about 70%; inactive = the rest.

Key:
[1] = NCI Yeast Anticancer Drug Screen. Data for the rad50 strain (AID 155);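 also: 0% = growth of vehicle-only cultures of the same strain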; settings: S. cerevisiae rad50 strain growth inhibition, stronger effect = higher value
Outline: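 DNA repair mutant yeast, compound exposure, growth read-out; inhibition is taken relative to vehicle.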

[2] = NCI Yeast Anticancer Drug Screen. Data for the mec2-1 strain (AID 157); settings: S. cerevisiae mec2-1 strain, stronger effect = higher value
Outline: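 Readout is yeast growth inhibition, normalised to vehicle-treated controls, in the mec2-1 strain exposed to compound.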

[3] = NCI Yeast Anticancer Drug Screen. Data for the sgs1 mgt1 strain (AID 161);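 also: 0% = growth of cultures given vehicle only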; settings: S. cerevisiae sgs1 mgt1 strain, stronger effect = higher value
Outline: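 Percent growth inhibition was derived by comparing compound-exposed mutant yeast with vehicle-exposed cultures. The strain carries alterations in DNA damage repair.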

[4] = NCI Yeast Anticancer Drug Screen. Data for the cln2 rad14 strain (AID 165);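 also: 0% = growth equal to vehicle treated cultures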; settings: S. cerevisiae cln2 rad14 strain, stronger effect = higher value
Outline: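 Relative to vehicle controls, growth inhibition of compound-treated cln2 rad14 yeast was recorded.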

[5] = NCI Yeast Anticancer Drug Screen. Data for the bub3 strain (AID 167); settings: S. cerevisiae bub3 mutant strain, stronger effect = higher value
Outline: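 In this screen, a yeast mutant lacking normal mitotic checkpoint function is challenged with compound. Relative growth versus vehicle gives the inhibition value.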

[6] = NCI Yeast Anticancer Drug Screen. Data for the mlh1 rad18 strain (AID 175); settings: S. cerevisiae mlh1 rad18 strain growth inhibition, stronger effect = higher value
Outline: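 Test agents were incubated with a yeast strain of defined genotype (DNA damage repair defect). Inhibition of growth was derived by comparison with vehicle-exposed cultures.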

[7] = at 5.0 µM (retest, dose inferred, filed as 0.5)
[8] = at 50.0 µM (retest, dose inferred, filed as 5.0)

Measured: growth inhibition

O=C1C(F)=C(N2CC2)C(=O)C(F)=C1N1CC1
active: [1]; [7] 99% | [1]; [8] 99% | [1]; at 50.0 µM 91.7% | [2]; [7] 100% | [2]; [8] 99% | [2]; at 50.0 µM 94% | [3]; [7] 100% | [3]; [8] 99% | [3]; at 50.0 µM 91% | [4]; [7] 100% | [4]; [8] 99% | [4]; at 50.0 µM 91.5% | [5]; [7] 98% | [5]; [8] 99% | [5]; at 50.0 µM 92.8% | [6]; [7] 99% | [6]; [8] 99% | [6]; at 50.0 µM 91.5%

CCOC(=O)c1ccccc1N
inactive: [1]; [7] 6% | [1]; [8] 4% | [1]; at 50.0 µM -2.65% | [2]; [7] 2% | [2]; [8] 1% | [2]; at 50.0 µM 1.2% | [3]; [7] -10% | [3]; [8] 1% | [3]; at 50.0 µM -5.7% | [4]; [7] 2% | [4]; [8] -4% | [4]; at 50.0 µM 45.8% | [5]; [7] 0% | [5]; [8] 6% | [5]; at 50.0 µM 7.7% | [6]; [7] -1% | [6]; [8] 4% | [6]; at 50.0 µM -17.9%

Cc1nc2c(Br)cc(Br)cc2c(=O)n1-c1ccccc1N
inactive: [1]; [7] 19% | [1]; [8] 22% | [1]; at 50.0 µM 63% | [2]; [7] 15% | [2]; [8] 17% | [2]; at 50.0 µM 9.45% | [3]; [7] 13% | [3]; [8] 24% | [3]; at 50.0 µM 63.8% | [4]; [7] 18% | [4]; [8] 37% | [4]; at 50.0 µM 19.4% | [5]; [7] 3% | [5]; [8] 4% | [6]; [7] 37% | [6]; [8] 34% | [6]; at 50.0 µM 46.2%
active: [5]; at 50.0 µM 70.2%

CC(Cl)CNC(C)C (stereo not drawn)
inactive: [1]; [7] -156% | [1]; [8] -171% | [1]; at 50.0 µM 4.95% | [2]; [7] -50% | [2]; [8] -57% | [2]; at 50.0 µM -9.4% | [3]; [7] -64% | [3]; [8] -67% | [3]; at 50.0 µM 3.25% | [4]; [7] -54% | [4]; [8] -67% | [4]; at 50.0 µM 24.5% | [5]; [7] -67% | [5]; [8] -80% | [5]; at 50.0 µM -7.95% | [6]; [7] -137% | [6]; [8] -120% | [6]; at 50.0 µM 6.1%

Oc1c(Cl)c(Cl)c(Cl)c(Cl)c1Cl (tested in a mixture with another compound)
active: [1]; [8] 99% | [1]; at 50.0 µM 99.2% and 99% and 98.8% | [2]; [8] 99% and 100% | [2]; at 50.0 µM 99.4% and 99.2% and 99.7% | [3]; [8] 99% | [3]; at 50.0 µM 99.4% and 99.3% and 99.2% | [4]; [8] 99% and 98% | [4]; at 50.0 µM 97.2% and 99.2% and 98.5% | [5]; [8] 99% | [5]; at 50.0 µM 99.5% and 99.3% | [6]; [8] 99% | [6]; at 50.0 µM 99.2% and 99%
inactive: [1]; [7] 56% and 41% and 27% | [2]; [7] 28% and 24% and -7% | [3]; [7] 58% and 44% and 23% | [4]; [7] 42% and 28% and 16% | [5]; [7] 30% and 29% and 1% | [6]; [7] 56% and 46% and 23%

CCCCCCCCCCCCC(=O)[O][Hg][c]1ccccc1
active: [1]; [7] 99% | [1]; [8] 99% | [1]; at 50.0 µM 99.2% | [2]; [7] 100% | [2]; [8] 100% | [2]; at 50.0 µM 99.5% | [3]; [7] 100% | [3]; [8] 100% | [3]; at 50.0 µM 99.5% | [4]; [7] 99% | [4]; [8] 99% | [4]; at 50.0 µM 99.3% | [5]; [7] 99% | [5]; [8] 99% | [5]; at 50.0 µM 100% | [6]; [7] 99% | [6]; [8] 99% | [6]; at 50.0 µM 99.5%

O=C(O)c1cc[c]([Hg])cc1
inactive: [1]; [7] -1% | [1]; [8] 5% | [1]; at 50.0 µM 38.4% | [2]; [7] -2% | [2]; [8] 3% | [2]; at 50.0 µM 25.6% | [3]; [7] 1% | [3]; [8] 5% | [3]; at 50.0 µM 36% | [4]; [7] -3% | [4]; [8] -4% | [4]; at 50.0 µM 2.65% | [5]; [7] 0% | [5]; [8] -7% | [5]; at 50.0 µM -5.4% | [6]; [7] 1% | [6]; [8] 3% | [6]; at 50.0 µM 38.2%

O=C1c2ccccc2-c2c3c(cc4ccnc1c24)OCO3
active: [1]; [7] 96% | [1]; [8] 97% | [1]; at 50.0 µM 86.2% and 86.5% | [2]; [8] 96% | [2]; at 50.0 µM 84.8% and 88.2% | [3]; [8] 96% | [3]; at 50.0 µM 86.6% and 86.2% | [4]; [8] 95% | [4]; at 50.0 µM 81.7% and 87% | [5]; [8] 95% | [5]; at 50.0 µM 87.5% and 87.3% | [6]; [7] 73% | [6]; [8] 95% | [6]; at 50.0 µM 85.8% and 88%
inactive: [2]; [7] 57% | [3]; [7] 50% | [4]; [7] 37% | [5]; [7] 61%

O=C(O)CCCC1CCCCC1
8.95% (inactive) and 79.8% (active): [6]; at 50.0 µM
inactive: [1]; [7] 0% | [1]; [8] 39% | [1]; at 50.0 µM 55.1% and 57% | [2]; [7] -2% | [2]; [8] 21% | [2]; at 50.0 µM 37.4% and 12.7% | [3]; [7] 4% | [3]; [8] 43% | [3]; at 50.0 µM 43% and 44.3% | [4]; [7] 4% | [4]; [8] 27% | [4]; at 50.0 µM 38.4% and 46.7% | [5]; [7] -1% | [5]; [8] 52% | [5]; at 50.0 µM 30.5% and 62.9% | [6]; [7] 2% | [6]; [8] 51%

OC(c1cc2c(c3ccccc13)CCCC2)C1CCCCN1 (stereo not drawn)
inactive: [1]; [7] -4% | [1]; [8] 17% | [1]; at 50.0 µM 64.5% | [2]; [7] -1% | [2]; [8] 12% | [2]; at 50.0 µM 42.4% | [3]; [7] 3% | [3]; [8] 47% | [3]; at 50.0 µM 68% | [4]; [7] 1% | [4]; [8] 21% | [5]; [7] 0% | [5]; [8] 18% | [5]; at 50.0 µM 59% | [6]; [7] 0% | [6]; [8] 41%
active: [4]; at 50.0 µM 79.7% | [6]; at 50.0 µM 95.5%

COc1cc(C[C@H]2c3cc(OC)c(OC)c(O)c3CCN2C)c(Oc2cc3c(cc2OC)-c2c(OC)c(OC)c(OC)c4c2C(C3)N(C)CC4)cc1OC (stereo partly drawn) (tested in a mixture with another compound)
active: [6]; [8] 96% | [6]; at 50.0 µM 80%
inactive: [1]; [7] -2% | [1]; [8] 40% | [1]; at 50.0 µM 64.7% | [2]; [7] -1% | [2]; [8] 52% | [2]; at 50.0 µM 33.5% | [3]; [7] -6% | [3]; [8] 36% | [3]; at 50.0 µM 47.8% | [4]; [7] -7% | [4]; [8] 44% | [4]; at 50.0 µM 44.8% | [5]; [7] 3% | [5]; [8] 39% | [5]; at 50.0 µM 61.5% | [6]; [7] -5%

[CH3][Sn]([Br])([Br])[CH2]CCCBr
active: [1]; [8] 95% | [1]; at 50.0 µM 89.7% | [2]; [8] 94% | [2]; at 50.0 µM 93.4% | [3]; [8] 97% | [3]; at 50.0 µM 73.2% | [4]; [8] 93% | [4]; at 50.0 µM 86.1% | [5]; [8] 93% | [5]; at 50.0 µM 90.7% | [6]; [8] 86% | [6]; at 50.0 µM 85.1%
inactive: [1]; [7] 22% | [2]; [7] 10% | [3]; [7] 23% | [4]; [7] 7% | [5]; [7] 13% | [6]; [7] 27%

CCCCCCC1CCC2CCCC(C)N12 (stereo not drawn)
active: [1]; at 50.0 µM 85.3% | [2]; at 50.0 µM 70.8% | [3]; at 50.0 µM 88.2% | [4]; at 50.0 µM 71.1% | [5]; [8] 74% | [5]; at 50.0 µM 89% | [6]; at 50.0 µM 74.9%
inactive: [1]; [7] -5% | [1]; [8] 67% | [2]; [7] -4% | [2]; [8] 25% | [3]; [7] 10% | [3]; [8] 68% | [4]; [7] 14% | [4]; [8] 43% | [5]; [7] -19% | [6]; [7] 2% | [6]; [8] 57%

CCOP(=O)(OCC)/C(C#N)=C/c1ccccc1Cl
active: [1]; [8] 74% | [1]; at 50.0 µM 82.5% | [2]; at 50.0 µM 72.8% | [3]; at 50.0 µM 79.8% | [5]; [8] 74% | [5]; at 50.0 µM 72.7% | [6]; [8] 77% | [6]; at 50.0 µM 81.8%
inactive: [1]; [7] 17% | [2]; [7] -7% | [2]; [8] 62% | [3]; [7] 2% | [3]; [8] 65% | [4]; [7] 10% | [4]; [8] 55% | [4]; at 50.0 µM 64.8% | [5]; [7] 0% | [6]; [7] -2%

[Ni+2].[SH2+]C([SH2+])=Nc1ccccc1.[SH2+]C([SH2+])=Nc1ccccc1.c1ccc(C[P+](c2ccccc2)(c2ccccc2)c2ccccc2)cc1
inactive: [1]; [7] 14% | [2]; [7] 26% | [3]; [7] 21% | [4]; [7] -6% | [5]; [7] 8% | [6]; [7] 40%
active: [1]; [8] 91% | [1]; at 50.0 µM 97.9% | [2]; [8] 88% | [2]; at 50.0 µM 98% | [3]; [8] 91% | [3]; at 50.0 µM 97.8% | [4]; [8] 87% | [4]; at 50.0 µM 90.8% | [5]; [8] 85% | [5]; at 50.0 µM 95.3% | [6]; [8] 98% | [6]; at 50.0 µM 98.5%

O=C(COc1ccc(Cl)c(Cl)c1)N(Cc1ccccc1)Cc1ccc[n+](Cc2ccc(Cl)cc2S(=O)(=O)F)c1
inactive: [1]; [7] 8% | [1]; at 50.0 µM 54% | [2]; [7] 44% | [2]; [8] 42% | [2]; at 50.0 µM 54.9% | [3]; [7] 2% | [3]; [8] 62% | [3]; at 50.0 µM -0.3% | [4]; [7] 10% | [4]; at 50.0 µM 50.4% | [5]; [7] 2% | [5]; at 50.0 µM 42.4% | [6]; [7] 6% | [6]; at 50.0 µM 60.1%
active: [1]; [8] 84% | [4]; [8] 78% | [5]; [8] 82% | [6]; [8] 96%
